Measured values taken from PubChem BioAssay.

molecular target: Follistatin (Homo sapiens) (UniProt P19883); assay: FST protein binding to printed compounds – biochemical, small-molecule microarray, 635/667 nm fluorescence, primary screen (AID 1132); details: 635 nm fluorescence, higher = more signal
Sequence (P19883 whole entry, looked up): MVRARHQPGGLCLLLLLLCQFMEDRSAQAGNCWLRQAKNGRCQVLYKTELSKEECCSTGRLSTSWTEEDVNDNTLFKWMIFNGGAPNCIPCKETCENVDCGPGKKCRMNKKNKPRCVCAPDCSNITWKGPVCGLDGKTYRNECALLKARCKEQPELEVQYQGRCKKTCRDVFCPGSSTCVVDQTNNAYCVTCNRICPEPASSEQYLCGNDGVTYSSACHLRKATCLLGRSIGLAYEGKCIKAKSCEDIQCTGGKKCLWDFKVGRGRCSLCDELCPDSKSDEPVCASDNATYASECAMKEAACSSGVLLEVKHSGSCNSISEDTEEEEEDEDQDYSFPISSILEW

Going from `CC(=O)Nc1cc(Br)ccc1C(=O)O` to `O=C1[C@]2(CO)C=C(Br)[C@@H](C[C@@H]2c2ccccc2)[C@@]12CO2`, the composite z-score rises from 0.0564 to 0.518.

Compared with `Cc1ccccc1C(O)C1C=CC2C(=O)N(C)C(=O)C2N1N1CCCCC1` (stereo not given), `Cc1cc(C)c(C(O)C2C=CC3C(=O)N(C)C(=O)C3N2Nc2ccccc2)c(C)c1` (stereo not given) is lower in composite z-score: 0.767 for the first, 0.72 for the second.

Going from `[N-]=[N+]=NCc1ccccc1[C@@H]1OC(c2ccc(OCCCO)cc2)=N[C@]1(Cc1ccccc1)C(=O)N1CCCCC1` to `COC(=O)[C@@]1(Cc2ccccc2N=[N+]=[N-])COC(c2ccc(OCCCO)cc2)=N1`, the composite z-score falls from 1.41 to 1.27.

Going from `COCC(=C=CC[C@H](O)c1ccc(OCCO)cc1)C[C@H](O)c1cc(Cl)cc(Cl)c1O` to `CC(C)C[C@@H]1NC(=O)[C@H]2C[C@@H](C(=O)NCCCCCCNC(=O)CS)[C@@H](c3cccc(OCCO)c3)N2C1=O`, the composite z-score rises from 1.38 to 1.43.

Compared with `COC(=O)[C@@]1(Cc2ccc(OC)cc2)[C@H]2c3cc(C(=O)N4CCCC4)n(Cc4ccccn4)c3C[C@H]2CN1C(=O)c1ccccc1`, `O=C1O[C@H](c2ccccc2)[C@H](c2ccccc2)N2[C@H]1[C@@H](C(=O)O)[C@]1(C(=O)Nc3ccc(C#CC4=CCCCC4)cc31)[C@H]2c1ccc(OCCO)cc1` is higher in composite z-score: 0.169 for the first, 1.26 for the second.

First: COc1ccc([Si](C)(C)[C@@H]2[C@@H](CCn3cc([C@H](O)c4ccccc4)nn3)O[C@]3(C(=O)N(Cc4ccc(N5C(=O)c6cccc7cccc5c67)cc4)c4ccccc43)[C@H]2C)cc1
Second: O=C1O[C@@H](c2ccccc2)[C@@H](c2ccccc2)N2[C@@H](c3ccc(OCCO)cc3)[C@]3(C(=O)Nc4ccccc43)[C@@H](C(=O)Nc3nc4ccccc4s3)[C@H]12
The composite z-score of the first is lower: -0.7 for the first, 1.21 for the second.

First: O=C1O[C@@H](c2ccccc2)[C@@H](c2ccccc2)N2[C@@H](c3ccc(O)cc3)[C@]3(C(=O)Nc4ccc(C#CC5(O)CCCCCC5)cc43)[C@@H](C(=O)N3CCCCCCC3)[C@H]12
Second: O=C1O[C@H](c2ccccc2)[C@H](c2ccccc2)N2[C@H]1[C@@H](C(=O)NC[C@H](O)c1ccccc1)[C@]1(C(=O)Nc3ccc(C#CCCO)cc31)[C@H]2c1ccc(O)cc1
The composite z-score of the first is higher: 1.47 for the first, -1.26 for the second.

First: COCCOC(=O)N1C(=O)[C@@]2(c3cc(C#CCCO)ccc31)[C@H](c1ccccc1OCCO)N1[C@H](c3ccccc3)[C@H](c3ccccc3)OC(=O)[C@H]1[C@@H]2C(=O)N1CCN(c2ncccn2)CC1
Second: COCCOC(=O)N1C(=O)[C@@]2(c3cc(C#CCC(C(=O)OC)C(=O)OC)ccc31)[C@H](c1ccccc1OCCO)N1[C@H](c3ccccc3)[C@H](c3ccccc3)OC(=O)[C@H]1[C@@H]2C(N)=O
The composite z-score of the first is higher: 1.32 for the first, 1.08 for the second.

First: CC=CC(O)C1C=CC2C(=O)N(c3ccccc3)C(=O)C2N1Nc1ccc(C(C)C)cc1 (stereo not given)
Second: CC(C)c1ccc(NN2C(C(O)c3ccc(N(C)C)cc3)C=CC3C(=O)N(c4ccccc4)C(=O)C32)cc1 (stereo not given)
The composite z-score of the first is lower: 1.12 for the first, 1.25 for the second.

First: CC(c1ccccc1)C(O)C1C=CC2C(=O)NC(=O)C2N1Nc1ccccn1 (stereo not given)
Second: CN(C)CCCCNC(=O)[C@H]1C[C@H]2C(=O)N[C@@H](Cc3ccccc3)C(=O)N2[C@H]1c1ccc(O)cc1
The composite z-score of the first is lower: 1.12 for the first, 1.34 for the second.

Compared with `C=CCC(OC(C)=O)[C@@H]1[C@@H](N(Cc2ccc(-c3cccc(C(F)(F)F)c3)o2)C(=O)c2ccc(C)cc2)c2cc(OCCCO)ccc2N1C(=O)c1ccc(-c2ccccc2)cc1` (stereo not given in full), `C=CCC(OC(C)=O)[C@@H]1[C@@H](N(Cc2ccc(-c3ccccc3)cc2)C(=O)Cc2ccc(F)cc2)c2cc(OCCCO)ccc2N1C(=O)c1ccc2ccccc2n1` (stereo not given in full) is lower in composite z-score: 0.65 for the first, 0.177 for the second.

Going from `COc1ccc([Si](C)(C)[C@@H]2[C@@H](CC(=O)N3CCC[C@H]3CO)O[C@]3(C(=O)N(C)c4c(Br)cc(C)cc43)[C@H]2C)cc1` to `CS(=O)(=O)CCOC(=O)C1=CC(c2ccc(CO)cc2)=CC(C2CC2)N(Cc2cc3c(cc2Br)OCO3)C=C1C(=O)OCCS(C)(=O)=O` (stereo not given), the composite z-score falls from 1.17 to 0.678.

Going from `CCCNC(=O)[C@@]1(c2ccc([N+](=O)[O-])cc2)CC(=O)N(CC23CC4CC(CC(C4)C2)C3)[C@@H]1c1ccc(CO)cc1` to `Cc1ccc(S[C@]2(C(=O)NCc3ccccc3)CC(=O)N(Cc3ccccc3)[C@@H]2c2ccc(CO)cc2)cc1`, the composite z-score falls from 0.509 to -0.211.

First: O=C1OCCC=C[C@H]2OC34C=CCN(Cc5ccccc5)C(=O)[C@H]3N(CCCO)C(=O)[C@@H]4C12 (stereo not given in full)
Second: O=C1N(CCS(=O)(=O)c2ccccc2)Cc2ccccc2C[C@]12N=C(c1ccc(OCCCO)cc1)O[C@@H]2c1ccccc1
The composite z-score of the first is lower: -0.145 for the first, 1.5 for the second.

First: COCCOC(=O)N1C(=O)[C@@]2(c3cc(C#CCC(C(=O)OC)C(=O)OC)ccc31)[C@H](c1ccc(O)cc1)N1[C@H](c3ccccc3)[C@H](c3ccccc3)OC(=O)[C@H]1[C@@H]2C(N)=O
Second: C=CCNC(=O)[C@H]1[C@@H]2C(=O)O[C@@H](c3ccccc3)[C@@H](c3ccccc3)N2[C@@H](c2ccc(O)cc2)[C@]12C(=O)N(C(=O)OCCOC)c1ccc(C#CCCO)cc12
The composite z-score of the first is higher: 0.857 for the first, 0.448 for the second.

First: CC(C)CNC(=O)[C@@H]1c2ccccc2C(=O)N(Cc2cc(C(F)(F)F)cc(C(F)(F)F)c2)[C@H]1c1ccc(CO)cc1
Second: CCOC(=O)C1=C[C@@H](CC)N(S(=O)(=O)c2ccc(C)cc2)[C@H]1c1ccccc1
The composite z-score of the first is lower: -0.137 for the first, 0.431 for the second.

First: O=C(CS)NCCCCCCNC(=O)[C@@H]1C[C@@H]2C(=O)N3CCC[C@H]3C(=O)N2[C@@H]1c1ccc(O)cc1
Second: C=C[C@@H](COC(C)=O)N(Cc1ccccc1[N+](=O)[O-])S(=O)(=O)c1ccc(Br)cc1
The composite z-score of the first is lower: 1.16 for the first, 1.42 for the second.

Molecule `CCCCCCc1nc(CCCc2cc3c(c(CCCCCC)n2)[Si](C(C)C)(C(C)C)OC3)cc2c1[Si](C(C)C)(C(C)C)OC2` has a composite z-score of 0.597.
